Data on 34 compounds can be found in PubChem BioAssay (EPA / NIEHS).

Inconclusive results are not listed. Calls of active or inactive are those of the source. The calls were made as follows, unless noted: active = hit-call score of the fitted dose curve at least 0.9, where 1 is the maximum; inconclusive = response in the unintended direction; inactive = score below 0.9.

The first assay deals with Peroxisome proliferator-activated receptor gamma (Homo sapiens) (UniProt P37231). The assay is described as follows: OT_PPARg_PPARgSRC1_0480: Odyssey Thera (OT) 8-hour Protein-Complementation Assay for Peroxisome Proliferator-activated Receptor Gamma / SRC-1 Co-activator (AID 2283387).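 Also: nuclear to cytoplasmic split Venus YFP fluorescence ratio reporting PPARg SRC-1 interaction.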
Chain of Peroxisome proliferator-activated receptor gamma (Homo sapiens) (P37231 whole entry, looked up): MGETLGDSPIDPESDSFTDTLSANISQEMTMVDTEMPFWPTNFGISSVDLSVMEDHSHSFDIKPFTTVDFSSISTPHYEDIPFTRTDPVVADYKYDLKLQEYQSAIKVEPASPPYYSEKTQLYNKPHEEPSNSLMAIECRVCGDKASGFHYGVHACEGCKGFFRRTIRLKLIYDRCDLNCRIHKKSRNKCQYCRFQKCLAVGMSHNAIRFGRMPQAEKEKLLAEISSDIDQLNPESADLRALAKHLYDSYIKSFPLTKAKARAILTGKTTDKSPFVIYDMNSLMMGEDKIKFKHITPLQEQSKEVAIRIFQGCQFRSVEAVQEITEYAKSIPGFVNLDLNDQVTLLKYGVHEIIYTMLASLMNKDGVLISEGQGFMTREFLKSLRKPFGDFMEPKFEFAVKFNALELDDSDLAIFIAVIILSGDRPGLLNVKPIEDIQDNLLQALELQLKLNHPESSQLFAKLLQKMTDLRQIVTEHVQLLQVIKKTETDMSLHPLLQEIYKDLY
Conditions: not given
Put shortly:
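Read-out: 488 nm N/C fluorescence ratio from complemented Venus YFP fragments, ≥350 cells per image, gain-of-signal fitted against DMSO baseline. Fusions of PPARg/SRC-1 with IFP1/IFP2 expressed transiently in HEK293T; compounds applied 8 h.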
As for `CCOc1ccc(C(C)(C)COCc2cccc(Oc3ccccc3)c2)cc1`, the compound was called inactive.
Still for that read-out and setting: in the case of `O=c1ssc(Cl)c1Cl` it was “inactive”.
Same read-out and setting: then `CCCCOCC1CO1` (stereo not given), with “inactive”.
Consider `c1nc[nH]n1`, for which the result was inactive.

Another assay has the same target. Kind of assay: OT_PPARg_PPARgSRC1_1440: Odyssey Thera (OT) 24-hour Protein-Complementation Assay for Peroxisome Proliferator-activated Receptor Gamma/ SRC-1 Co-activator (AID 2283388).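 Also: nuclear to cytoplasmic ratio of reconstituted Venus YFP fluorescence in fixed imaged cells.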
Conditions: not given
Put shortly: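 Readout is the 488 nm N/C fluorescence ratio from fixed, Draq5-stained HEK293T cells after 24 h compound exposure. Cells carried transiently transfected PPARg and SRC-1 fused to Venus fragments, transfected 48 h before treatment.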
Consider `CCN(CC)c1ccccc1`, for which the result was inactive.
The same measure, in the same setting: in the case of `CCCCC(CC)COC(=O)c1c(Br)c(Br)c(Br)c(Br)c1C(=O)OCC(CC)CCCC` (stereo not given) it was “inactive”.
Still for that read-out and setting: in the case of `Cc1ccc(N)cc1N` it was “inactive”; in that of `ClC1=C(Cl)C2(Cl)C3C(Cl)C(Cl)CC3C1(Cl)C2(Cl)Cl` (stereo not given), “inactive”.
Still for that read-out and setting: then `CCOP(=S)(OCC)SCSCC`, with “inactive”.
As for `CCCCc1ccccc1`, the outcome was inactive.
The same measure, in the same setting: then `CCCCCCCc1ccc(O)cc1`, with “inactive”; and `O=P(Oc1ccccc1)(Oc1ccccc1)Oc1ccccc1`, with “inactive”.
On the same count and under the same terms, in the case of `OCC1CO1` (stereo not given) it was “inactive”; in that of `CC(C)(C)OOC(C)(C)C`, “inactive”.
Same read-out and setting: in the case of `O=NN1CCCC1` it was “inactive”.
`CCCCN(CCCC)N=O`: the result was inactive.
Still for that read-out and setting: then `CC(C)(C)N(NC(=O)c1ccc(Cl)cc1)C(=O)c1ccccc1`, with “inactive”; and `O=P(OCC(Br)CBr)(OCC(Br)CBr)OCC(Br)CBr` (stereo not given), with “inactive”; and `CN(C)C(=O)Cl`, with “inactive”.
Same read-out and setting: then `O=S1(=O)OCC2C(CO1)C1(Cl)C(Cl)=C(Cl)C2(Cl)C1(Cl)Cl` (stereo not given), with “inactive”; and `O=[N+]([O-])c1ccccc1`, with “inactive”.
On the same count and under the same terms, in the case of `Cc1ccc([N+](=O)[O-])cc1C` it was “inactive”; in that of `CCCCc1ccc(O)cc1`, “inactive”; in that of `O=C(CBr)OCc1ccccc1`, “inactive”.
As for `CCNc1nc(Cl)nc(NC(C)(C)C)n1`, the call was inactive.
Regarding `ClC(Cl)c1ccccc1`, the call was inactive.
Still for that read-out and setting: in the case of `CCOC(=O)c1ccccc1N` it was “inactive”; in that of `CCC(C)(C)c1ccc(O)cc1`, “inactive”; in that of `O=[N+]([O-])c1ccc(Cl)c(Cl)c1`, “inactive”.
In the case of `O=S(=O)(c1ccc(O)cc1)c1ccc(O)cc1`, the call was inactive.
In the case of `CCCCC(CC)COP(=O)(Oc1ccccc1)Oc1ccccc1` (stereo not given), the outcome was inactive.
As for `CCCCN(CC)C(=O)SCCC`, the compound was classed as inactive.
For `CCCN(CCC)c1c([N+](=O)[O-])cc(C(C)C)cc1[N+](=O)[O-]`, the call was inactive.
On the same count and under the same terms, in the case of `CCOc1ccc(C(C)(C)COCc2cccc(Oc3ccccc3)c2)cc1` it was “inactive”; in that of `O=c1ssc(Cl)c1Cl`, “inactive”; in that of `CCCCOCC1CO1` (stereo not given), “inactive”.
Take `c1nc[nH]n1`: the result was inactive.

Read-out in another assay: not listed separately
Kind of assay: CEETOX_H295R_OHPREG: CeeTox H295R High-throughput Steroidogenesis Assay for OH-Pregnenolone (OHPREG) (AID 2283434; active = hit-call score of the fitted dose curve at least 0.9, where 1 is the maximum; inactive = score below 0.9). To be noted: actives raise or lower the signal. Put shortly:
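H295R cells pre-stimulated 48 h with 10 uM forskolin, then exposed 48 h to chemical in 0.1% DMSO. 17alpha-hydroxypregnenolone in medium quantified by MTBE extraction and HPLC-MS/MS; bidirectional fit versus DMSO, viability checked by MTT.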
For the compound `Cc1ccc(N)cc1N`, the result was inactive.
Take `O=P(Oc1ccccc1)(Oc1ccccc1)Oc1ccccc1`: the AC50 – broadly, the concentration giving half of the maximal activity seen – was 3.68 µM (active).
For the compound `O=S1(=O)OCC2C(CO1)C1(Cl)C(Cl)=C(Cl)C2(Cl)C1(Cl)Cl` (stereo not given), the AC50 is 2.84 µM (active).
`CCCCc1ccc(O)cc1`: the call was inactive.
Consider `CCNc1nc(Cl)nc(NC(C)(C)C)n1`, for which the AC50 was 9.93 µM (active).
As for `CCC(C)(C)c1ccc(O)cc1`, the outcome was inactive.
The same measure, in the same setting: then `O=S(=O)(c1ccc(O)cc1)c1ccc(O)cc1`, with “inactive”.
For `CO/N=C(/C(=O)OC)c1ccccc1COc1ccccc1C`, the AC50 was 13.1 µM (active).
